Data taken from publication PMC7862700, “An all-to-all approach to the identification of sequence-specific readers for epigenetic DNA modifications on cytosine”.

How the values were obtained:
Test in all cases: DAPPL (digital affinity profiling via proximity ligation, sequencing); 10 mM Tris-HCl pH 7.5, 50 mM NaCl, 1 mM DTT, 4% glycerol, room temperature, 30 min; GST-TFs on glutathione beads, 16-mer random dsDNA library, 0.1% formaldehyde crosslink after washing; high values mean tight binding
[1] = target: T1, FLI1 (Homo sapiens, UniProt Q01543 1-452); details: protein: recombinant; tags: N-terminal GST; dsDNA, one strand shown
T1 sequence: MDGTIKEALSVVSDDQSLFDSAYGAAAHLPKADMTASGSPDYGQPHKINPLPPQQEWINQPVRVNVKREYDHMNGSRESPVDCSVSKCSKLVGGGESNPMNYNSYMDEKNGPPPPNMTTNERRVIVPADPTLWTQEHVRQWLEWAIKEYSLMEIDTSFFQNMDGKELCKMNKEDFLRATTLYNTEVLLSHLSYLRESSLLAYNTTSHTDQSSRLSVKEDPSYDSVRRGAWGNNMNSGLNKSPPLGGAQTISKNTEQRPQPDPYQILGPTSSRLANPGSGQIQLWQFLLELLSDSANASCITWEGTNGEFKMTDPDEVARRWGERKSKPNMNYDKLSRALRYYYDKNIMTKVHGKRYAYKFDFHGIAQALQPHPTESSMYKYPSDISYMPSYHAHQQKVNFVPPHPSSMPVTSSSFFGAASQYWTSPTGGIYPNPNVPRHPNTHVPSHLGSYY
How it was run: (§1)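 A tag-only sample was pooled with DNA-barcoded human transcription factors that had been expressed in yeast as GST fusions and captured on glutathione beads. The pools were incubated for 30 min at room temperature with 200 nmole of a random double-stranded 16-mer DNA library in Tris/NaCl/DTT/glycerol buffer, then washed, crosslinked with 0.1% formaldehyde, proximity-ligated (BsaI/T4 ligase, 1 h, 37 °C), PCR-amplified and sequenced on an Illumina NextSeq500. Binding signal is each hexamer's read frequency for a factor divided by its frequency for the tag-only sample.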

[2] = target: T2, ELK1 (Homo sapiens, UniProt P19419 1-428); details: protein: recombinant; tags: N-terminal GST; dsDNA, one strand shown
T2 sequence: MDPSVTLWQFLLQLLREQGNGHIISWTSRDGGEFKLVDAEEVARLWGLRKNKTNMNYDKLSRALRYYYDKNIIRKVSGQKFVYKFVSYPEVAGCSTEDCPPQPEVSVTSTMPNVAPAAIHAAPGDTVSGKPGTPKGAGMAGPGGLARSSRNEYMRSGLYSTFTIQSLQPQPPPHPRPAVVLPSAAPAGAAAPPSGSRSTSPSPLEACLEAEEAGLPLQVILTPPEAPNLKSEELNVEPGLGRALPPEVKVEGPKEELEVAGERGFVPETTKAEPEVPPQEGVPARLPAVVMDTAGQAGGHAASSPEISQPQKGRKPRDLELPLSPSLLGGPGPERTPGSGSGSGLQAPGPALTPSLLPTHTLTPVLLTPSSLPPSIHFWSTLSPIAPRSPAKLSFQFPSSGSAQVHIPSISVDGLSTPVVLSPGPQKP
How it was run: as §1

[3] = target: T3, GABPA (Homo sapiens, UniProt Q06546 1-454); details: protein: recombinant; tags: N-terminal GST; dsDNA, one strand shown
T3 sequence: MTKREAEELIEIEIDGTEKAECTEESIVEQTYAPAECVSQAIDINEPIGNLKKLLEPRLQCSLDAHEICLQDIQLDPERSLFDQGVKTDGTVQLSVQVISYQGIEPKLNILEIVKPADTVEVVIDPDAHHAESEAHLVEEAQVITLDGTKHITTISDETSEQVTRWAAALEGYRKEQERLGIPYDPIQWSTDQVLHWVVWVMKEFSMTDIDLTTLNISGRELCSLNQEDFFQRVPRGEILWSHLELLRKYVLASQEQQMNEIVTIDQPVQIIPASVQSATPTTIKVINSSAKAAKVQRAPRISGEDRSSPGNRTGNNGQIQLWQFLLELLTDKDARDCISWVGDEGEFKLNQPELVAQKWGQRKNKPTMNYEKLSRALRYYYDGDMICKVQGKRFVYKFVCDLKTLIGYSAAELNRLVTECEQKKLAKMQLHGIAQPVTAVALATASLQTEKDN
How it was run: as §1

[4] = target: T4, ERG (Homo sapiens, UniProt P11308 1-479); details: protein: recombinant; tags: N-terminal GST; dsDNA, one strand shown
T4 sequence: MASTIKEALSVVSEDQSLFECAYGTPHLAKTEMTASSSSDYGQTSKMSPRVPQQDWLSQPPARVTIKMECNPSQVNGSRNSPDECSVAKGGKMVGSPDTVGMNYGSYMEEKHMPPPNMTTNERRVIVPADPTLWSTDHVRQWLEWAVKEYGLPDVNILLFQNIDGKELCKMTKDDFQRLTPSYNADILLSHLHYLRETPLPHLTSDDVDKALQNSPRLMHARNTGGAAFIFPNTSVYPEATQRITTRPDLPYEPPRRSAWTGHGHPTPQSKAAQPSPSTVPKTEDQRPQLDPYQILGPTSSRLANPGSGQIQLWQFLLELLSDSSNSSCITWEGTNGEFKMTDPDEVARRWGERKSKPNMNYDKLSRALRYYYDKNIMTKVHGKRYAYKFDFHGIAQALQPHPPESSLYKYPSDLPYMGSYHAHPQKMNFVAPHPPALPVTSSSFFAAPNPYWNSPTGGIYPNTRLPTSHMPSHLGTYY
How it was run: as §1

[5] = target: ELF1 (Homo sapiens, UniProt P32519 1-619); details: protein: recombinant; tags: N-terminal GST; dsDNA, one strand shown
How it was run: as §1

[6] = target: T5, EHF (Homo sapiens, UniProt Q9NZC4 1-300); details: protein: recombinant; tags: N-terminal GST; dsDNA, one strand shown
T5 sequence: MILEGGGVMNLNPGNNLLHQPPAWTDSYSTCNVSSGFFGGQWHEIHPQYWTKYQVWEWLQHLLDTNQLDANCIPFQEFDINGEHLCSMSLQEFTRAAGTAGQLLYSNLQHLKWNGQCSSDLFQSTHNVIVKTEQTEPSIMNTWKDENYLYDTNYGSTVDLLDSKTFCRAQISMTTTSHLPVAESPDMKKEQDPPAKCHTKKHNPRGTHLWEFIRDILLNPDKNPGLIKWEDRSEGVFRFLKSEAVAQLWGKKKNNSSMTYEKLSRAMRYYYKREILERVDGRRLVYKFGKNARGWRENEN
How it was run: as §1

[7] = target: SPI1 (Homo sapiens, UniProt P17947 1-270); details: protein: recombinant; tags: N-terminal GST; dsDNA, one strand shown
How it was run: as §1

[8] = target: SPIB (Homo sapiens, UniProt Q01892 1-262); details: protein: recombinant; tags: N-terminal GST; dsDNA, one strand shown
How it was run: as §1

[9] = target: T6, ELK3 (Homo sapiens, UniProt P41970 1-407); details: protein: recombinant; tags: N-terminal GST; dsDNA, one strand shown
T6 sequence: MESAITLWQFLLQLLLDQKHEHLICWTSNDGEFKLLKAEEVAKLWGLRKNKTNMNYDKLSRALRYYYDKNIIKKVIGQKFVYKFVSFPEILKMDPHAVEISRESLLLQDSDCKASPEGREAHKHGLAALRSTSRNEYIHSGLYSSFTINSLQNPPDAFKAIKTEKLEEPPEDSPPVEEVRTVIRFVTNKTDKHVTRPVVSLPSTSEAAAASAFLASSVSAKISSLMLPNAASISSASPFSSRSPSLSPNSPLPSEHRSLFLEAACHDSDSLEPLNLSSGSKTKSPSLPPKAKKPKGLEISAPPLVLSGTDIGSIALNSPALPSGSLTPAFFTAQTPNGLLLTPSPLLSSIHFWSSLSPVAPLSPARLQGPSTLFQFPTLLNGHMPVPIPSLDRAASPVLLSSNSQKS
How it was run: as §1

[10] = target: T7, FEV (Homo sapiens, UniProt Q99581 1-238); details: protein: recombinant; tags: N-terminal GST; dsDNA, one strand shown
T7 sequence: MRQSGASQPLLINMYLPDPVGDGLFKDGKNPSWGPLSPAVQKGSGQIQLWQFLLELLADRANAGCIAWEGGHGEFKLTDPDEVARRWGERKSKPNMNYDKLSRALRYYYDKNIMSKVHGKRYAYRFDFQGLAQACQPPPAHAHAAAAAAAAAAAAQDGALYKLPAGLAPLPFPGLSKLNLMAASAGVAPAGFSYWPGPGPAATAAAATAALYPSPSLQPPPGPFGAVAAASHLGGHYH
How it was run: as §1

[11] = target: ETV5 (Homo sapiens, UniProt P41161 1-510); details: protein: recombinant; tags: N-terminal GST; dsDNA, one strand shown
How it was run: as §1

[12] = target: HSF1 (Homo sapiens, UniProt Q00613 1-529); details: protein: recombinant; tags: N-terminal GST; chain copies: 3; dsDNA, one strand shown
How it was run: as §1

[13] = target: T8, SPIC (Homo sapiens, UniProt Q8N5J4 1-248); details: protein: recombinant; tags: N-terminal GST; dsDNA, one strand shown
T8 sequence: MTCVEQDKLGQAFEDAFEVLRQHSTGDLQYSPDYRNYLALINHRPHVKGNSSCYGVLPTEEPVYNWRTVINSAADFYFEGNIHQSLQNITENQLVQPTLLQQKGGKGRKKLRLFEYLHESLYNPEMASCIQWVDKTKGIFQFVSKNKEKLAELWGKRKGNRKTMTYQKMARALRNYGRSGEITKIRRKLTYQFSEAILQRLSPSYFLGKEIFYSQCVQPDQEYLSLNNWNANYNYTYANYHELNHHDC
How it was run: as §1

[14] = target: ELF4 (Homo sapiens, UniProt Q99607 1-663); details: protein: recombinant; tags: N-terminal GST; dsDNA, one strand shown
How it was run: as §1

[15] = target: T9, ELK4 (Homo sapiens, UniProt P28324-2 1-405); details: protein: recombinant; tags: N-terminal GST; dsDNA, one strand shown
T9 sequence: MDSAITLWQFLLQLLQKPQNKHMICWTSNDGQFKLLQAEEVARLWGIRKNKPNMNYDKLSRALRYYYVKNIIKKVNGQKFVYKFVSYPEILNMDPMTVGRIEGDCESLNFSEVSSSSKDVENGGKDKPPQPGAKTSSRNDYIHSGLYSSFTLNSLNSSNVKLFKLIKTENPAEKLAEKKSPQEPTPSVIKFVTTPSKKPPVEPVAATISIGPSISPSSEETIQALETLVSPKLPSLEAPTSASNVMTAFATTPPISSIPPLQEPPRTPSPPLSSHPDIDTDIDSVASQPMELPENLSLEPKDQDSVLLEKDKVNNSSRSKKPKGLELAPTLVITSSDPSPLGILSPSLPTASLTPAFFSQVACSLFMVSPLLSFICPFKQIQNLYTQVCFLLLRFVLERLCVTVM
How it was run: as §1

[16] = target: T10, ETV2 (Homo sapiens, UniProt O00321 1-342); details: protein: recombinant; tags: N-terminal GST; dsDNA, one strand shown
T10 sequence: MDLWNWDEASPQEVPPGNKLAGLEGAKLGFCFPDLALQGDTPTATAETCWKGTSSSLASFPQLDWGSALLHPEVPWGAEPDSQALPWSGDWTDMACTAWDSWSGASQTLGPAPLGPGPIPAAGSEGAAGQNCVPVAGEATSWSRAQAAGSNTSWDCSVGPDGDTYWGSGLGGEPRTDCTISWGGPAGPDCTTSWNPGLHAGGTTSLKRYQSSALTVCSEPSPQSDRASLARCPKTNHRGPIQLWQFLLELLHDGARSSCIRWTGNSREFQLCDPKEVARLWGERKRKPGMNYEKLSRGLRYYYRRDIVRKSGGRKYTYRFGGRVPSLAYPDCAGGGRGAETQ
How it was run: as §1

[17] = target: T11, ELF3 (Homo sapiens, UniProt P78545 1-371); details: protein: recombinant; tags: N-terminal GST; dsDNA, one strand shown
T11 sequence: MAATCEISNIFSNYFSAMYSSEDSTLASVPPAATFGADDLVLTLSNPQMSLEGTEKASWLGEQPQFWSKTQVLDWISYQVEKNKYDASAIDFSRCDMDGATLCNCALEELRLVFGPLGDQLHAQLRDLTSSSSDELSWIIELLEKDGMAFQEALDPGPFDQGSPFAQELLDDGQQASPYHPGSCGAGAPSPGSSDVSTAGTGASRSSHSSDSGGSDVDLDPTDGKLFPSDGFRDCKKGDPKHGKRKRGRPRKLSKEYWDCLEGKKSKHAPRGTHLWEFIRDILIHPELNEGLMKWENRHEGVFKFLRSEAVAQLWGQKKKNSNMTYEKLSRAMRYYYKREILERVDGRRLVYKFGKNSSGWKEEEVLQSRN
How it was run: as §1

[18] = target: CRX (Homo sapiens, UniProt O43186 1-299); details: protein: recombinant; tags: N-terminal GST; dsDNA, one strand shown
How it was run: as §1

[19] = target: ETV1 (Homo sapiens, UniProt P50549 1-477); details: protein: recombinant; tags: N-terminal GST; dsDNA, one strand shown
How it was run: as §1

Sequence of CRX (O43186 whole entry): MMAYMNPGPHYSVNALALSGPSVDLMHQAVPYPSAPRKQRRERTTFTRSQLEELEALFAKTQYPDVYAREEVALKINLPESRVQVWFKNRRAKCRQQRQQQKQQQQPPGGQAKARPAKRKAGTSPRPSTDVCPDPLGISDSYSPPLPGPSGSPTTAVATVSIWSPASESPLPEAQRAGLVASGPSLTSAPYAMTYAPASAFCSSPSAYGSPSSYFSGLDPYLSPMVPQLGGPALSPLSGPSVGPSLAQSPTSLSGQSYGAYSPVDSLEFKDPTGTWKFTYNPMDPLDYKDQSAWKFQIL
Sequence of ETV5 (P41161 whole entry): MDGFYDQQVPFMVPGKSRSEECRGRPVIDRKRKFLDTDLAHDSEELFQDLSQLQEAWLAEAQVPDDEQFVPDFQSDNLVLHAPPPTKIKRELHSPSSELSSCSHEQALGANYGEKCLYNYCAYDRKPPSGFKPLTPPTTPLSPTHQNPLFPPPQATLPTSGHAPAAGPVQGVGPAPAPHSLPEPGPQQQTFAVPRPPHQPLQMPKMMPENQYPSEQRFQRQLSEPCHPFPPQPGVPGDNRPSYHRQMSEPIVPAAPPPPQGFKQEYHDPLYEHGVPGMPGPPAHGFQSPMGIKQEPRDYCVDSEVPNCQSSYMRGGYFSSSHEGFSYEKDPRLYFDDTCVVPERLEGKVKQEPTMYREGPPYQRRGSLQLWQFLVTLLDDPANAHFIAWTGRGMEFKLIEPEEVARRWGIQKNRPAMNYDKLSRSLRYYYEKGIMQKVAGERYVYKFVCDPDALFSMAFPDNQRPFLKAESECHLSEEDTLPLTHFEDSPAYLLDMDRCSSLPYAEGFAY
Sequence of ELF1 (P32519 whole entry): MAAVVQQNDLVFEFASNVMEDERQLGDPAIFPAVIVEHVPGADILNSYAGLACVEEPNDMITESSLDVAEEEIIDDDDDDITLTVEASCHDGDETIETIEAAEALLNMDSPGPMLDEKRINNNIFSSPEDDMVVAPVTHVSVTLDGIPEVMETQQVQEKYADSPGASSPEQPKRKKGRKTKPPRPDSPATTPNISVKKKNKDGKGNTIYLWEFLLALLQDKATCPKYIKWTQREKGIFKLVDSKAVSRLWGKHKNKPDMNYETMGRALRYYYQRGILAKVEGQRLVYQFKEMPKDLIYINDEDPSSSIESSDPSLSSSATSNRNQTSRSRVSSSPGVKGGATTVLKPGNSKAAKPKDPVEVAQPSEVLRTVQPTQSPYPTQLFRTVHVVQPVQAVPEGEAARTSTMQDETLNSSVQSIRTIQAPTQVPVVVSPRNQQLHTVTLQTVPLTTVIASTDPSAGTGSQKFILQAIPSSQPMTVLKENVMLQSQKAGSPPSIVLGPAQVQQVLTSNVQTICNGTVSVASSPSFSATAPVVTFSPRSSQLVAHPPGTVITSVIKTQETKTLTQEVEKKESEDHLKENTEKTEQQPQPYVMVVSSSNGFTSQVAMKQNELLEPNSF
Sequence of HSF1 (Q00613 whole entry): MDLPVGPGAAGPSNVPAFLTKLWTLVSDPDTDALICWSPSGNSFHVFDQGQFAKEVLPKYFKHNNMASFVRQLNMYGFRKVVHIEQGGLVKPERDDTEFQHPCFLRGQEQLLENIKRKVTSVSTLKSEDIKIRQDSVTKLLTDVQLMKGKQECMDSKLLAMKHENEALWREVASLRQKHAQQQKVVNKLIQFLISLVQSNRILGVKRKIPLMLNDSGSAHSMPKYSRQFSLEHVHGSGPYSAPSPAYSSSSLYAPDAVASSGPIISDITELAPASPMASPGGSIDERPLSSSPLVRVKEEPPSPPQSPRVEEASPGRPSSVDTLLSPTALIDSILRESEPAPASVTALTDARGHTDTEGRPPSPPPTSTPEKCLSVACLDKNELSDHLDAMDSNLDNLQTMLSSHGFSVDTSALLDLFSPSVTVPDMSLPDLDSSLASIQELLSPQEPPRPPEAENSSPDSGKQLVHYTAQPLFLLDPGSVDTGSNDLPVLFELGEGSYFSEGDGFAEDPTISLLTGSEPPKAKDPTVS
Sequence of ETV1 (P50549 whole entry): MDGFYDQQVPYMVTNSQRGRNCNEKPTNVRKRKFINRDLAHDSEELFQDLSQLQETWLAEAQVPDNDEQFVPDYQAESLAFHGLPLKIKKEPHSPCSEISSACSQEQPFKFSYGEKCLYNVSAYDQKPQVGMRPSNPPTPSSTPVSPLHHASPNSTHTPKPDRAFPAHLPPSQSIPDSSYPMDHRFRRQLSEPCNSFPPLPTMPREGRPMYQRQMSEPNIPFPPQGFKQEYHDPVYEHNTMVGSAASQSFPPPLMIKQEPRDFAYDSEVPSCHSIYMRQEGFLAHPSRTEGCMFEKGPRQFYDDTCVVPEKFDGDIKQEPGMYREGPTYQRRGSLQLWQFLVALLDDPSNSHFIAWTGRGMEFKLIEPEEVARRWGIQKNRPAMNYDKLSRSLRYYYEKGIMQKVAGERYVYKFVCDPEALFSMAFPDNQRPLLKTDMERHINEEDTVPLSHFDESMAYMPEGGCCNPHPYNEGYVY
Sequence of SPIB (Q01892 whole entry): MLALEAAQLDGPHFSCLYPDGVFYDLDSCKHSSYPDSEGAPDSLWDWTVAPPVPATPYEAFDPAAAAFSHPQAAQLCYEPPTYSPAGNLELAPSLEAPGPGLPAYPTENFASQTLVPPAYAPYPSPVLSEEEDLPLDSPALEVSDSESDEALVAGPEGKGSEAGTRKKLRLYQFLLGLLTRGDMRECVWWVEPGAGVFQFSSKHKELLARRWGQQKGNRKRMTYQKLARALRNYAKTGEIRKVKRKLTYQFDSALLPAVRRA
Sequence of ELF4 (Q99607 whole entry): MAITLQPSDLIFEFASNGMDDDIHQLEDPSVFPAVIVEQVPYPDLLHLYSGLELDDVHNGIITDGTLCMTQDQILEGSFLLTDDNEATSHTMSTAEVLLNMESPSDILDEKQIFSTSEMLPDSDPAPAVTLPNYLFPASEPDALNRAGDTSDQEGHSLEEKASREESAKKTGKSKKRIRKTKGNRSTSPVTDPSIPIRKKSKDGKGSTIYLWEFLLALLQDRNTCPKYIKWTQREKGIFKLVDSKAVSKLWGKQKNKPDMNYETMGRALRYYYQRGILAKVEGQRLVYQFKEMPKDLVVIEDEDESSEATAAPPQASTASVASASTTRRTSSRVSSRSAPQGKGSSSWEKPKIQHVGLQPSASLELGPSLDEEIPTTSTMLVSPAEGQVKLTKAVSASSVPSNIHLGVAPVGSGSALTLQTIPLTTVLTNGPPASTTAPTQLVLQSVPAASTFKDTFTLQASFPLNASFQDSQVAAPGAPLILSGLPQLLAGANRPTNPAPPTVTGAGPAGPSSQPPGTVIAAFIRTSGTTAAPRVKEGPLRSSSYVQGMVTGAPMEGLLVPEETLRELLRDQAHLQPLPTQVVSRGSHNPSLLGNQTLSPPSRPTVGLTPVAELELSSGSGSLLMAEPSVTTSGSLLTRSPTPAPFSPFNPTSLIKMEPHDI

GAACTA
binding signal [1]: 1.39 fold enrichment (6-mer frequency, TF over GST control) | binding signal [2]: 1.39 fold enrichment (6-mer frequency, TF over GST control) | binding signal [3]: 1.34 fold enrichment (6-mer frequency, TF over GST control) | binding signal [4]: 1.32 fold enrichment (6-mer frequency, TF over GST control) | binding signal [5]: 1.3 fold enrichment (6-mer frequency, TF over GST control) | binding signal [6]: 1.37 fold enrichment (6-mer frequency, TF over GST control) | binding signal [7]: 1.41 fold enrichment (6-mer frequency, TF over GST control) | binding signal [8]: 1.32 fold enrichment (6-mer frequency, TF over GST control) | binding signal [9]: 1.37 fold enrichment (6-mer frequency, TF over GST control) | binding signal [10]: 1.25 fold enrichment (6-mer frequency, TF over GST control) | binding signal [11]: 1.33 fold enrichment (6-mer frequency, TF over GST control) | binding signal [12]: 1.32 fold enrichment (6-mer frequency, TF over GST control) | binding signal [13]: 1.48 fold enrichment (6-mer frequency, TF over GST control) | binding signal [14]: 1.21 fold enrichment (6-mer frequency, TF over GST control) | binding signal [15]: 1.25 fold enrichment (6-mer frequency, TF over GST control) | binding signal [16]: 1.31 fold enrichment (6-mer frequency, TF over GST control) | binding signal [17]: 1.23 fold enrichment (6-mer frequency, TF over GST control) | binding signal [18]: 1.13 fold enrichment (6-mer frequency, TF over GST control) | binding signal [19]: 1.37 fold enrichment (6-mer frequency, TF over GST control)
